Bioassay records deposited in PubChem by several laboratories.
Mtb FBA inh = inhibitors of M. tuberculosis fructose-bisphosphate aldolase; P9WQA3; purified M. tuberculosis FBA, fluorescence read-out; inhibition, % at 1 µM; actives 2.3% (n = 360,000); AID 588726;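 further: 0% = vehicle and 100% = reference inhibitor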
Mtb UGM inh = Mtb UDP-galactopyranose mutase inhibition; purified UGM, fluorescence polarization probe displacement; inhibition, % at 10 µM; actives 0.06% (n = 320,000); in the data active means inhibition above about 10%, passing the limit was not always enough
GDH-TPI counter-1 = GDH-TPI coupled enzyme inhibition counter-screen. GDH-TPI coupled enzyme counterscreen, NADH absorbance. AID 588335. inhibition, % at 4.8 µM. actives 1.2% (n = 360,000); in the data active means inhibition above about 30%;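 further: 0% = DMSO wells and 100% = wells lacking the enzyme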
SSB-PriA inh = inhibitors of Klebsiella pneumoniae PriA binding to SSB C-terminal tail. AlphaScreen SSBct-PriA binding, biotinylated peptide. inhibition, % at 33 µM. actives 0.6% (n = 430,000). AID 1272365; in the data active means inhibition mostly above about 37%, no sharp cut-off; inactive means mostly below about 20%;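 further: plate controls were negative control peptide for no effect and reference peptide for full effect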
Mtb betalactam = beta-lactam sensitization of Mtb H37Rv | actives 0.27% (n = 330,000) | AID 434955 | M. tuberculosis H37Rv growth with meropenem, percent inhibition | inhibition, % at 25 µM; call rule not given here;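 further: growth measured after seven days incubation then overnight dye step; 0% = bacteria only wells and 100% = bacteria with antibiotic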
Rv3671c inh = inhibitors of M. tuberculosis serine protease Rv3671c; P9WHR9; inhibition, % at 5.96 µM; actives 0.048% (n = 320,000); in the data active means inhibition above about 38%;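 further: extracellular domain of Rv3671c used as enzyme; 0% = enzyme with DMSO and 100% = no enzyme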
Target sequence (P9WHR9 whole entry, looked up, the tested form may be a part): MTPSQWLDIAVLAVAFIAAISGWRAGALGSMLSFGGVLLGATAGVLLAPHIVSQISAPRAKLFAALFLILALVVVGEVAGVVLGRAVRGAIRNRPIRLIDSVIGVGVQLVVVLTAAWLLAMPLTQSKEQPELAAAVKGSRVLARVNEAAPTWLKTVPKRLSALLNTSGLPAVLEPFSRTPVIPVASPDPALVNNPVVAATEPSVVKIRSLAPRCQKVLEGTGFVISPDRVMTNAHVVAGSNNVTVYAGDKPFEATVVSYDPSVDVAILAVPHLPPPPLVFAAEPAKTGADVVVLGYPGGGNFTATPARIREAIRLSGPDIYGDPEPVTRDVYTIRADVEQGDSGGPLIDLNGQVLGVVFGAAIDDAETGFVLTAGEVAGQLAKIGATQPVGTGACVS
Mtb FBA inh conf = Mtb FBA inhibition, confirmed. shares compounds with Mtb FBA inh. purified M. tuberculosis FBA, fluorescence read-out. inhibition, % at 1 µM. actives 78% (n = 5,600);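 further: 0% = vehicle wells and 100% = reference inhibitor wells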
GDH-TPI counter-2 = GDH-TPI inhibition counter-screen for FBA inhibitors. shares compounds with Mtb FBA inh. GDH-TPI coupled enzyme counterscreen, fluorescence. actives 81% (n = 5,600). inhibition, % at 1 µM; in the data active means inhibition above about 10%
* = called active by the depositor; · = not tested or not shown; + = active, no number. Rows were chosen to be rich in hits. Some 3.2% of all compounds tested hit in one or more screens of this group. Unless noted, no stated cut-off is given here; in the data, active means inhibition above about 27%; inactive means the rest.

SMILES	Mtb FBA inh	Mtb UGM inh	GDH-TPI counter-1	SSB-PriA inh	Mtb betalactam	Rv3671c inh	Mtb FBA inh conf	GDH-TPI counter-2
CCc1nc(N2CCOCC2)c(C#N)c2c1CCCC2	38*	1	2	-7	15	-14	+	+
CCN1CCN(CC(=O)Nc2cc(Cl)ccc2OC)C(=O)C1=O	·	·	·	-5	·	·	·	·
COc1ccc(-c2c(C#Cc3ccsc3)c3cc(-c4cccc5[nH]ccc45)ccc3n2C)cc1	24	-2	17	1	4	-20	·	·
Cc1cc(OC(C)C(=O)NCCN2CCOCC2)c2c(C)cc(=O)oc2c1 (stereo not drawn)	33*	2	-3	0	-6	1	76*	64*
CCCNC(=O)COC(=O)c1cc2c(=O)n3ccccc3nc2s1	76*	1	5	-8	-2	7	10	3
CS(=O)(=O)N1CCC(C(=O)N2CCC(Cn3cccn3)CC2)CC1	·	·	·	1	·	·	·	·
Brc1cccc(-c2ccccn2)n1	·	·	·	40	·	·	·	·
CCN1CCN(C(=S)Nc2cc(C(=O)OC)ccc2C(=O)OC)CC1	31*	5	15	1	4	-15	135*	115*
CCOC(=O)c1cccc(NC(=O)c2cc3sccc3n2C)c1	-2	1	8	12	47	-12	·	·
O=C(CSc1nc(CC(=O)NC2CC2)cc(=O)[nH]1)NCc1ccco1	·	·	·	-15	·	·	·	·
CC1CCN(c2ccc(-c3ccc(NS(=O)(=O)c4ccc5c(c4)OCCO5)cc3)nn2)CC1	·	·	·	-14	·	·	·	·
C[C@H](NC(=O)c1cc2c([nH]c3ccccc32)c(-c2ccccc2)n1)C(=O)O	36*	2	-1	-4	-7	-4	141*	108*
Cn1cc(C(=O)N2CCN(C(=O)c3ccco3)CC2)c2c3ccccc3n(C)c2c1=O	37*	-1	15	-7	-6	-12	-2	-3
Cc1ccc(CNC(=O)CN(Cc2cccs2)C(=O)C2(C)CC(=O)N=C3C=CC=CN32)cc1 (stereo not drawn)	80*	0	14	3	0	-9	51*	39*
COc1ccc(OC)c(Nc2nc(-c3sc(NC(=O)C(C)(C)C)nc3C)cs2)c1	4	0	28	10	-9	10	·	·
CCOc1ccc2[nH]c3c(N4CCc5ccccc5C4)ncnc3c2c1	32*	1	10	-1	92	12	+	+
COc1ccc(Cl)cc1C(=O)NCCn1nc(-c2cccs2)cc1C	·	·	·	-8	·	·	·	·
COc1ccc(-c2cn3c(CC(=O)Nc4ccc(C(F)(F)F)cc4)csc3n2)cc1	·	·	·	-13	·	·	·	·
CC(/C=C/c1ccc2c(c1)OCO2)=NNC(=O)c1cccnc1	·	·	·	1	·	·	·	·
COc1ccc(-c2c(-c3cccc(C)c3)oc3ccc(-c4ccc5c(c4)OCO5)cc23)cn1	3	0	5	2	-1	-5	·	·
CC1(C)CC(=O)C=C(c2ccc3ccccc3c2)C1	40*	-1	16	-6	18	2	0	-5
Cc1ccc(S(=O)(=O)Nc2nc3ccccc3nc2NCC2CCCO2)cc1 (stereo not drawn)	14	0	11	-14	-3	-2	·	·
O=C(CC1CCCCN1S(=O)(=O)c1cccs1)NC1CCCCCC1 (stereo not drawn)	·	·	·	18	·	·	·	·
O=C(CCCN1C(=O)c2cccc3cccc(c23)C1=O)NCCO	·	·	·	-7	·	·	·	·
COc1ccc(-c2nc3ccccn3c2NC2CCCCC2)cc1SC1CCCCC1	44*	-3	6	29	50	1	132*	115*
CCOc1cc(C=NNC(=O)c2ccc3c(c2)OCCO3)cc(Br)c1O	·	·	·	4	·	·	·	·
O=C(CC1CCCCN1S(=O)(=O)c1ccc(F)cc1)NCCc1ccc(Cl)cc1 (stereo not drawn)	·	·	·	7	·	·	·	·
Cc1ccc(F)cc1NC(=O)CCNC(=O)c1ccc([N+](=O)[O-])cc1	37*	-2	0	-12	4	-2	163*	124*
COc1cc(/C=C(/C#N)c2nc3ccccc3[nH]2)ccc1OCc1ccc(C(=O)O)o1	5	1	24	-8	48	-12	·	·
COCCCNC(=O)Cn1cnc2sc(C)c(S(=O)(=O)N3CCN(c4ncccn4)CC3)c2c1=O	27*	-1	4	2	-8	-8	+	+
